In PubChem BioAssay:
Active and inactive are the calls of the source.

Legend:
Albumin (Bos taurus) = Albumin (Bos taurus) (UniProt P02769); assay: bovine serum albumin binders on microarray, profiling panel, artefact control for SMM control protein annotation, biochemical, small-molecule microarray, Alexa647 label, 635/667 nm fluorescence (AID 1118); conditions: BSA-A647 binding, fluorescence 635 nm, higher = more signal;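 also: score merges 667 nm emission intensity and signal-to-noise per printed compound spot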
Chain of Albumin (Bos taurus) (P02769 whole entry, looked up): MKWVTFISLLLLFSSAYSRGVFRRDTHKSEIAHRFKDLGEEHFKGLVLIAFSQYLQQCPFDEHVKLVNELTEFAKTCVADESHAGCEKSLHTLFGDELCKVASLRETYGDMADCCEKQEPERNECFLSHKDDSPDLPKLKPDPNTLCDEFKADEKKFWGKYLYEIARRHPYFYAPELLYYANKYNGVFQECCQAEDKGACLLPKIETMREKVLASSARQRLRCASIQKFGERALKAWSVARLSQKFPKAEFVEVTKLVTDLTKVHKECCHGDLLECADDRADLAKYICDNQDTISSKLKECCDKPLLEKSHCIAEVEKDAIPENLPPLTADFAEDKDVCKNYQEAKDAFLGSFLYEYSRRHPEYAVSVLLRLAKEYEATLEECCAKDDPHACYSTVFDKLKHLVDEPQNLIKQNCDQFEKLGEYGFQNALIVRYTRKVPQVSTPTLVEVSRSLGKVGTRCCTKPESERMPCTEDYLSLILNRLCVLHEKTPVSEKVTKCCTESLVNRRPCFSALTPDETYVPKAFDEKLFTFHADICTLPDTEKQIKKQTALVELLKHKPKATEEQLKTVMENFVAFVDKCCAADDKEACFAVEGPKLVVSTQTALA

[1] = small-molecule microarray binders of probe aXIP, primary screen, biochemical, NeuroSMM set, 635/667 nm fluorescence (AID 1119); conditions: higher = more signal, called active from +8 up or from −8 down;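 also: probe is the protein aXip251-270 applied at 1 µg/mL to compound-printed slides; binding of probe to printed compounds measured as 667 nm fluorescence plus signal to noise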
[2] = small-molecule binders of probe aNOTCH3, primary screen, biochemical, small-molecule microarray, 635/667 nm fluorescence (AID 1120); conditions: higher = more signal;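 also: probe is a biotin-tagged antibody raised against NOTCH3 rather than NOTCH3 protein; score merges spot fluorescence near 667 nm with spot signal to noise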
[3] = small-molecule binders of probe aNOTCH2, primary screen, biochemical, small-molecule microarray, 635/667 nm fluorescence (AID 1121); conditions: higher = more signal;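 also: score merges feature fluorescence read at 667 nm with its signal to noise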
[4] = target: Carbonic anhydrase 2 (Homo sapiens) (UniProt P00918); assay: CAII small-molecule binders, profiling panel, biochemical, small-molecule microarray, Alexa647-labelled CAII (AID 1122); conditions: CAII-A647 binding fluorescence, higher = more signal
[5] = COS7 lysate on small-molecule microarray, probe aHis, 635 nm (AID 1123); conditions: COS7 cell lysate, fluorescence, higher = more signal;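 also: z-score combines 667nm fluorescence intensity with signal-to-noise per printed compound spot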
[6] = compound binding in COS7 lysate, probe aLAP1, primary screen, cell lysate, small-molecule microarray (AID 1124); conditions: probe aLAP1, fluorescence, higher = more signal;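 also: lysate comes from COS7 cells expressing LAP1 and is applied at 0.3 µg/mL; score merges spot fluorescence near 667 nm with signal-to-noise over triplicate slides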
Sam68 (KHDRBS1) = assay: Sam68 small-molecule binders, primary screen, biochemical, small-molecule microarray, 635 nm fluorescence (AID 1125); conditions: small-molecule microarray binding, higher = more signal;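 also: score merges 667 nm channel intensity with signal to noise over triplicate slides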
[7] = test system: Chordin-like protein 2 (CHRDL2); assay: CHRDL2 small-molecule binders, primary screen, biochemical, small-molecule microarray, 635 nm fluorescence (AID 1126); conditions: small-molecule microarray binding, fluorescence 635 nm; higher = more signal;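 also: printed compound slides probed with Chrdl2 protein at 4 µg/mL for 1 h at 4 C; score merges 667 nm emission intensity with signal to noise over three replicate slides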
[8] = target: Concanavalin-A (Canavalia ensiformis) (UniProt P02866); assay: ConA small-molecule binders, primary screen, artefact control for SMM control protein annotation, biochemical, small-molecule microarray, Alexa647 label, 635 nm (AID 1127); conditions: ConA-A647 binding fluorescence, higher = more signal;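 also: z combines 667 nm emission intensity with signal-to-noise across three replicate slides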
Chain of Concanavalin-A (Canavalia ensiformis) (P02866 whole entry, looked up): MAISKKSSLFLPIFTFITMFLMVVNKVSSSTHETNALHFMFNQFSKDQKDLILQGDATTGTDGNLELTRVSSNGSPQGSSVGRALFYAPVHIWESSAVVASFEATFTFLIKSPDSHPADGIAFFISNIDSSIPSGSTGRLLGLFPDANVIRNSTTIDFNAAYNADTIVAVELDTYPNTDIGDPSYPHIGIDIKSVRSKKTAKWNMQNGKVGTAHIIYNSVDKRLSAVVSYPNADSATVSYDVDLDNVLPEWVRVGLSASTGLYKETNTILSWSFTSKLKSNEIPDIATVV

[9] = anti-His antibody binders, primary screen, artefact control for SMM control protein annotation, biochemical, small-molecule microarray, 635 nm fluorescence (AID 1128); conditions: anti-His Alexa647 antibody binding, higher = more signal;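 also: score merges feature fluorescence with signal-to-noise for each printed compound spot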
[10] = test system: Human papillomavirus type 1a E7 protein (residues 1-88); assay: HPV1a E7 small-molecule binders, primary screen, biochemical, small-molecule microarray, residues 1-88, 635 nm (AID 1129); conditions: small-molecule microarray binding, fluorescence 635 nm; higher = more signal
[11] = target: Focal adhesion kinase 1 (Homo sapiens) (UniProt Q05397); assay: small-molecule microarray binders of FAK, primary screen, biochemical, 635/667 nm fluorescence, BSA, DTT (AID 1130); conditions: PTK2 binding, 635 nm fluorescence, higher = more signal;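 also: composite of spot emission at 667 nm and signal to noise over triplicate slides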
Chain of Focal adhesion kinase 1 (Homo sapiens) (Q05397 whole entry, looked up): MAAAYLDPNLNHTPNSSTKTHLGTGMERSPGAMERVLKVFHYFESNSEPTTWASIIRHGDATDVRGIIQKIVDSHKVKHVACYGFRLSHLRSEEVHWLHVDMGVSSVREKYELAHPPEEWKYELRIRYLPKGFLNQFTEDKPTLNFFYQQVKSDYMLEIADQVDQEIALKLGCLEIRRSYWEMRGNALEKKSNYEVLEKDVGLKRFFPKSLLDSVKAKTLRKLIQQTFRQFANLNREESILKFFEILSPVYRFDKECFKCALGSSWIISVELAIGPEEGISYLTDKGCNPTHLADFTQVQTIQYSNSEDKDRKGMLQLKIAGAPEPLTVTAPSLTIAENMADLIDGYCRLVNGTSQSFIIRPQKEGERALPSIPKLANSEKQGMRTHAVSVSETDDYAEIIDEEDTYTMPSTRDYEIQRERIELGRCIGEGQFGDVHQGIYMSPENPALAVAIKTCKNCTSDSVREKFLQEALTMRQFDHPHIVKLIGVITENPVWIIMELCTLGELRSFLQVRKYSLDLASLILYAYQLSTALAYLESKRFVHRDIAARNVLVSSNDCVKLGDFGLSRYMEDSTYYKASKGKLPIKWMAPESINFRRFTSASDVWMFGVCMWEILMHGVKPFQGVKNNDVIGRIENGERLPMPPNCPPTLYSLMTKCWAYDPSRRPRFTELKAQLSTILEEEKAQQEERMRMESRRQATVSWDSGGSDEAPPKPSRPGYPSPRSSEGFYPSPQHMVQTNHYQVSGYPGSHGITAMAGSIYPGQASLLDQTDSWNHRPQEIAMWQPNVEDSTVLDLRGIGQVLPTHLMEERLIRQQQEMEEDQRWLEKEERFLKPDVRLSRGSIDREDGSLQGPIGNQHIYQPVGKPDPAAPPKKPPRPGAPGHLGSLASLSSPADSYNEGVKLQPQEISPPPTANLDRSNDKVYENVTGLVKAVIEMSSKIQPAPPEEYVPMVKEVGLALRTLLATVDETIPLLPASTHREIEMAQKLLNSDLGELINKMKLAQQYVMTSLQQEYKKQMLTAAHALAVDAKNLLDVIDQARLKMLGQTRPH

[12] = test system: Fibrinogen (Alexa647-labelled); assay: fibrinogen binders on compound microarrays, profiling panel, artefact control for SMM control-protein annotation, biochemical, small-molecule microarray, 635/667 nm fluorescence (AID 1131); conditions: fibrinogen-A647 binding fluorescence, higher = more signal;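 also: z-score merges 667 nm fluorescence with per-spot signal-to-noise over triplicate slides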
[13] = target: Follistatin (Homo sapiens) (UniProt P19883); assay: follistatin binders on small-molecule microarrays, primary screen, biochemical, small-molecule microarray, 635/667 nm fluorescence (AID 1132); conditions: FST binding, 635 nm fluorescence, higher = more signal
Chain of Follistatin (Homo sapiens) (P19883 whole entry, looked up): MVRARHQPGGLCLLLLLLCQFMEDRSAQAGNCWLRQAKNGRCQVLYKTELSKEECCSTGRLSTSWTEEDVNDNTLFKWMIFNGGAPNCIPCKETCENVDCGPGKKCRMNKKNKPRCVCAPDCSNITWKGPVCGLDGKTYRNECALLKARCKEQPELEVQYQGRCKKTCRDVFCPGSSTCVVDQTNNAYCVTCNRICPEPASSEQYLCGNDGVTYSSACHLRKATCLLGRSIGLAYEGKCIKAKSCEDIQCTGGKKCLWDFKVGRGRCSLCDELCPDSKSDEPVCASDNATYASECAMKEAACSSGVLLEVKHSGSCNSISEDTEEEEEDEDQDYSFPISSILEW

[14] = target: Fibroblast growth factor 2 (Homo sapiens) (UniProt P09038); assay: FGF2 binders on small-molecule microarrays, primary screen, biochemical, small-molecule microarray, 635/667 nm fluorescence (AID 1133); conditions: small-molecule microarray binding, FGF2, fluorescence 635/667; higher = more signal
Chain of Fibroblast growth factor 2 (Homo sapiens) (P09038 whole entry, looked up): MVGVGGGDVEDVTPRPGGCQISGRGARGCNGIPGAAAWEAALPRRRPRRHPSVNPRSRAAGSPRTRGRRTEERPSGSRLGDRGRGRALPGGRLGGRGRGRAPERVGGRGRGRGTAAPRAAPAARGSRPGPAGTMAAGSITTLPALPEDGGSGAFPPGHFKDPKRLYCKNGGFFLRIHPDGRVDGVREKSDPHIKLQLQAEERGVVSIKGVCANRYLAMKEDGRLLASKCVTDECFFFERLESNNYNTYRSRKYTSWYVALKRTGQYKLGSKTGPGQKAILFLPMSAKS

[15] = mitochondrial membrane potential change in A549 cells, profiling panel, cell-based, JC-1 fluorescence, basal, 24 h, 100 nL (AID 1138); conditions: higher = more signal;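 also: A549 lung adenocarcinoma cells under basal conditions with no added stimulus; test concentration not given here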
Lefty1 = Lefty1 binders on small-molecule microarrays, primary screen, biochemical, small-molecule microarray, 635/667 nm fluorescence (AID 1139); conditions: small-molecule microarray binding, fluorescence 635/667; higher = more signal
[16] = test system: wheat germ agglutinin (Triticum aestivum), Alexa647-labelled; assay: wheat germ agglutinin binders on compound microarrays, profiling panel, artefact control for SMM control-protein annotation, biochemical, small-molecule microarray, 635/667 nm fluorescence (AID 1140); conditions: WGA-A647 binding, 635 nm fluorescence, higher = more signal;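 also: score merges 667 nm feature emission with signal to noise over triplicate slides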
[17] = target: Luciferin 4-monooxygenase (Photinus pyralis) (UniProt P08659); assay: firefly luciferase enzyme inhibitors, primary screen, biochemical, luminescence, purified enzyme, 2006 set (AID 1141); conditions: SteadyGlo luminescence, 30 min, higher = more signal, called active from +8 up or from −8 down;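 also: cell-free assay with purified firefly luciferase at 100 ng per well in PBS; test concentration not given here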
Chain of Luciferin 4-monooxygenase (Photinus pyralis) (P08659 whole entry, looked up): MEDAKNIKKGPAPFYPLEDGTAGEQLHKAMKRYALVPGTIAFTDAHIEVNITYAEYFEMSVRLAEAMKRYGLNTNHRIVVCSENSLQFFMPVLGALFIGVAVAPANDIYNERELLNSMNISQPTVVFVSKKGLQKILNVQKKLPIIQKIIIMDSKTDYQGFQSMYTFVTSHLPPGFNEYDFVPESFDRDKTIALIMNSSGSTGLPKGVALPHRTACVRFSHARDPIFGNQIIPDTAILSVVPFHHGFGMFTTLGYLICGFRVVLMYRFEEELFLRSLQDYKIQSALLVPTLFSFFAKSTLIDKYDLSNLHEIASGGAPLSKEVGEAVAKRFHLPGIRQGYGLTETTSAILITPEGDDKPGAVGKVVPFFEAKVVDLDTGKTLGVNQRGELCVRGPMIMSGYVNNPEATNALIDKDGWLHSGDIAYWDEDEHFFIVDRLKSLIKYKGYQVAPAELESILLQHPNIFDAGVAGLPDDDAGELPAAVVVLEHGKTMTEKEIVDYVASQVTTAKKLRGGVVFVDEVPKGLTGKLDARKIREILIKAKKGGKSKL

Structure (SMILES)	composite z-score (Albumin (Bos taurus))	composite Z-score [1]	composite z-score [2]	composite z-score [3]	composite z-score [4]	composite z-score [5]	composite z-score [6]	composite z-score (Sam68 (KHDRBS1))	composite z-score [7]	composite z-score [8]	composite z-score [9]	composite z-score [10]	composite z-score [11]	composite z-score [12]	composite z-score [13]	composite z-score [14]	z-score [15]	composite z-score (Lefty1)	composite z-score [16]	z-score [17]
CCN1C(C)=C(C(=O)OC)[C@@H](c2ccccc2)N2C(=O)[C@@]3(C(=O)OC)O[C@@]12[C@@H]1C(=O)N(c2ccccc2)C(=O)[C@@H]13	0.846	-0.0754 (inactive)	-0.055	-0.153	0.66	0.463	0.581	1.14	0.522	0.744	1.44	0.678	0.231	0.389	0.462	1.51	0.507	1.27	0.238	-0.569 (inactive)
CO[C@H]1O[C@H](CO)[C@@H](OC(=O)Nc2ccc(Oc3ccccc3)cc2)[C@H](OC(=O)Nc2ccccc2-c2ccccc2)[C@H]1OC(=O)Nc1ccccc1-c1ccccc1	0.892	-0.0478 (inactive)	0.289	-0.0519	0.442	2.68	1.26	1.31	0.203	1.18	2.31	1.24	1.62	0.98	0.95	0.938	-1.28	0.62	1.38	-1.02 (inactive)
CC(C)[Si]1(C(C)C)O[C@@H](c2ccccc2)c2cc(C3CC3)nc(-c3ccc(Oc4ccccc4)cc3)c21	-1.01	-0.233 (inactive)	-0.157	-0.125	-0.289	-0.346	-0.0034	-0.906	-0.408	-1.27	-1.14	-0.889	-0.323	-0.812	-0.591	-0.192	1.55	-0.315	-1.33	-0.626 (inactive)
CC(C)[Si]1(C(C)C)OCc2cc(C3CC3)nc(-c3ccccc3)c21	-0.613	-0.536 (inactive)	-0.295	-0.12	0.112	-0.57	-0.683	-0.124	-0.161	-0.26	-1.42	-0.722	-0.294	-0.742	0.441	-0.5	0.325	-0.165	-0.625	-0.525 (inactive)
COc1ccc([Si](C)(C)[C@H]2[C@H](CCO)O[C@@]3(C(=O)N(Cc4ccccc4)c4ccc(N5C(=O)c6cccc7cccc5c67)cc43)[C@@H]2C)cc1	0.151	-0.229 (inactive)	-0.18	-0.155	0.286	0.0609	1.06	0.143	-0.966	0.386	1.38	-0.333	0.209	-0.603	-0.357	-0.751	2.33	-0.297	0.641	-1.84 (inactive)
O=C1c2ccccc2[C@](Cc2ccccc2I)(C(=O)NCc2ccccc2)[C@H](c2ccc(CO)cc2)N1Cc1ccccc1C(F)(F)F	0.609	-0.342 (inactive)	-0.253	-0.11	0.631	1.37	0.595	0.514	-1.84	-0.32	-0.77	-0.455	-0.328	-0.373	-1.2	-1.36	1.11	-1.22	-1.12	-1.09 (inactive)
